The source of these data is PubChem BioAssay (Tox21).

Records with an inconclusive call do not appear. The source made the active and inactive calls. Unless noted, calls come from the whole dose curve; as a rule, active = well fitted curve in the direction sought with a large enough effect in the repeat runs; inconclusive = weak or mixed curves; inactive = no such curve, though single readings can be large; an effect the other way counts as inactive or inconclusive.

Assay [1] can be described thus: qHTS assay to identify small molecule agonists of the vitamin D receptor (VDR) signaling pathway - cell viability counter screen (AID 743224). Note: series mostly up to about 63 µM; nearly all actives have a fitted effect of over 50% in size. The procedure, abridged: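 Here cell health was gauged by luminescent ATP detection (CellTiter-Glo, 30 min RT) in VDR-bla cells that had been incubated with test compounds for 16 h at 37C and 5% CO2.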
Assay [2] is described as follows: qHTS assay to identify small molecule antagonists of the vitamin D receptor (VDR) signaling pathway - cell viability counter screen (AID 743225). Note: nearly all actives have a fitted effect of over 50% in size. The procedure, abridged:
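VDR-UAS-bla HEK 293T cells were plated and incubated 4 h at 37C, then dosed with compound plus 3 nM (final) 1-alpha,25-dihydroxyvitamin D3 for 16 h. After the 2 h beta-lactamase read, viability in the same wells was read as CellTiter-Glo luminescence after 30 min at room temperature.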
(In general: Quantitative high-throughput screening tests each substance at several concentrations.)

Assay [3] in a line: qHTS assay to identify small molecule agonists of the NFkB signaling pathway (AID 1159509; active = well fitted curve in the direction sought with a large enough effect in the signal ratio in the repeat runs, not every such curve was filed as active; the % refers to the signal ratio; note: series mostly up to about 61 µM). The procedure, abridged:
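After overnight attachment, reporter cells received test compounds, DMSO or positive controls and were incubated 5 hr at 37 C. FRET substrate was then added for 1.5 hr at room temperature before dual-emission fluorescence reading.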

The nature of assay [4]: qHTS assay to identify small molecule agonists of the NFkB signaling pathway - cell viability counter screen (AID 1159515; calls by dose curve; note: series mostly up to about 61 µM; nearly all actives have a fitted effect of over 55% in size). The procedure, abridged: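 5 hr compound treatment of NFkB-bla ME-180 cells (2,000/well, seeded overnight beforehand), followed by reporter substrate for 1.5 hr. CellTiter-Glo added afterward; luminescence after 30 min RT.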
The nature of assay [5]: qHTS assay to identify small molecule agonists of the endoplasmic reticulum stress response signaling pathway - cell viability counter screen (AID 1159517; calls by dose curve;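 note: HeLa cells carrying an ER stress response element beta-lactamase reporter; series mostly up to about 61 µM; nearly all actives have a fitted effect of over 50% in size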). The procedure, abridged:
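Luminescence readout: CellTiter-Glo, 30 min RT, same wells as the ESRE-bla reporter read. HeLa ESRE-bla, 1,500 cells/well, o/n 37 C; cpd 5 hr 37 C/5% CO2.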

Assay [6] has as its target Nuclear receptor ROR-gamma (Homo sapiens) (UniProt P51449). Kind of assay: qHTS assay to identify small molecule antagonists of the retinoid-related orphan receptor gamma (ROR-gamma) signaling pathway (AID 1159521; note: nearly all actives have a fitted effect of over 50% in size; note: potency is the fitted concentration of half-maximal effect). The procedure, abridged: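 Tet-on ROR-gamma CHO cells with ROR response element-luciferase reporter; compounds added 2 hr before 1 uM doxycycline induction, then 16 hr at 37 C. Antagonism scored as decreased ONE-Glo luminescence.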

Assay [7] can be described thus: qHTS assay to identify small molecule agonists of the AP-1 signaling pathway - cell viability counter screen (AID 1159525; calls by dose curve; note: nearly all actives have a fitted effect of over 55% in size). In short, it runs like this: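 ME-180 AP-1-bla, 2500 cells/well, Opti-MEM + 0.5% dialyzed FBS; overnight 37 °C; cpd 15-pt titration, 5 h 37 °C; CellTiter-Glo 30 min RT; luminescence read; normalised to TOAB and DMSO controls.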
The nature of assay [8]: qHTS assay to identify small molecule agonists of the AP-1 signaling pathway (AID 1159526; calls by dose curve).
Assay [9] has as its target Retinoic acid receptor RXR-alpha (Homo sapiens) (UniProt P19793). Kind of assay: qHTS assay to identify small molecule agonists of the RXR signaling pathway (AID 1159527; calls by dose curve; note: nearly all actives have a fitted effect of over 35% in size). The procedure, abridged:
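GeneBLAzer RXR-alpha-UAS-bla HEK 293T cells in 2% charcoal-stripped FBS medium were exposed to compounds for 16 hr at 37 C in agonist mode. Beta-lactamase reporter read as 460/530 nm FRET ratio after 2 hr substrate loading.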

A short description of assay [10]: qHTS assay to identify small molecule agonists of the RXR signaling pathway - cell viability counter screen (AID 1159529). In short, it runs like this:
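RXR-alpha-UAS-bla HEK 293T cells in medium with 2% charcoal-stripped FBS were pre-incubated 5 hr, then compound-treated 16 hr at 37 C. Viability was read by CellTiter-Glo luminescence in the same wells as the beta-lactamase assay, with tetraoctyl ammonium bromide as positive control.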

Assay [11] in a line: qHTS assay to identify small molecule antagonists of the retinoid acid receptor (RAR) signaling pathway - cell viability counter screen (AID 1159551). Note: nearly all actives have a fitted effect of over 35% in size. In short, it runs like this:
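Seed C3RL4 cells; next day add compound, then retinol to 1 uM final; incubate 6 h at 37 C; add CellTiter-Glo; read luminescence after 30 min at RT.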

A short description of assay [12]: qHTS assay to identify small molecule antagonists of the retinoic acid receptor (RAR) signaling pathway (AID 1159552; note: nearly all actives have a fitted effect of over 50% in size). The procedure, abridged:
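Retinol signaling pathway inhibitors screened in C3RL4 RARE-luciferase reporter cells seeded overnight at 37 C, then compounds added with 1 uM (final) retinol as pathway substrate. After 6 hr at 37 C, luciferase luminescence read after 30 min at room temperature.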

Assay [13] is described as follows: qHTS assay to identify small molecule agonists of the retinoic acid receptor (RAR) signaling pathway (AID 1159553). In short, it runs like this:
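Activation of retinol signaling was monitored via a RARE luciferase reporter in C3RL4 cells. After 6 hr compound treatment at 37 C, detection reagent was added for 30 min at room temperature before luminescence reading.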

A short description of assay [14]: qHTS assay to identify small molecule antagonists of the retinoid-related orphan receptor gamma (ROR-gamma) signaling pathway - cell viability counter screen (AID 1159520). Note: nearly all actives have a fitted effect of over 50% in size. The procedure, abridged:
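Tet-on ROR gamma CHO cells (1,000/well) were plated 4 hr, given compounds in DMSO for 2 hr at 37 C, then induced with 1 uM final doxycycline for 16 hr. Viability was read as ATP by CellTiter-Glo luminescence after 30 min.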

The nature of assay [15]: qHTS assay to identify small molecule agonists of the endoplasmic reticulum stress response signaling pathway (AID 1159516; active = well fitted activation curve with a large enough effect in the signal ratio in the repeat runs, not every such curve was filed as active; the % refers to the signal ratio). The procedure, abridged:
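Reporter HeLa cells (ESRE-beta-lactamase) underwent 5 hr compound incubation at 37 C and 5% CO2 in quantitative HTS format. Detection followed 2 hr of FRET substrate loading at room temperature.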

The nature of assay [16]: qHTS assay to identify small molecule antagonists of the estrogen related receptor (ERR) signaling pathway - cell viability counter screen (AID 1224818).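 Note: series mostly up to about 46 µM; viability measured after 17.5 h of compound exposure.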 The procedure, abridged:
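In the same ERR cell assay, compound-treated wells (17.5 h, 37 C) were multiplexed with a fluorogenic viability reagent, CellTiter-Fluor, read after 30 min to flag cytotoxic substances.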

The nature of assay [17]: qHTS assay to identify small molecule antagonists of the estrogen related receptor (ERR) signaling pathway (AID 1224819). In short, it runs like this: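 qHTS in ERR cells, 2,000/well, 1536 format. Cpd (DMSO) added after 6 h settle, 18 h 37 C. One-Glo luminescence, 30 min RT.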
The nature of assay [18]: qHTS assay to identify small molecule agonists of the estrogen related receptor (ERR) signaling pathway (AID 1224820). In short, it runs like this: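 Quantitative HTS of the LOPAC library used NTP ERR reporter cells treated 18 h at 37 C. Signal is luminescence after One-Glo addition and a 30 min room-temperature incubation.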
A short description of assay [19]: qHTS assay to identify small molecule antagonists of the estrogen related receptor signaling pathway with the pleiotropic PPARgamma coactivator (PGC) cell viability counter screen (AID 1224822; note: series mostly up to about 46 µM). The procedure, abridged:
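Compounds in DMSO, with positive and negative controls, were applied to PGC/ERR cells (2,000/well) and left 17.5 h at 37 C before CellTiter-Fluor detection.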

Chain of Retinoic acid receptor RXR-alpha (Homo sapiens) (P19793 whole entry, looked up): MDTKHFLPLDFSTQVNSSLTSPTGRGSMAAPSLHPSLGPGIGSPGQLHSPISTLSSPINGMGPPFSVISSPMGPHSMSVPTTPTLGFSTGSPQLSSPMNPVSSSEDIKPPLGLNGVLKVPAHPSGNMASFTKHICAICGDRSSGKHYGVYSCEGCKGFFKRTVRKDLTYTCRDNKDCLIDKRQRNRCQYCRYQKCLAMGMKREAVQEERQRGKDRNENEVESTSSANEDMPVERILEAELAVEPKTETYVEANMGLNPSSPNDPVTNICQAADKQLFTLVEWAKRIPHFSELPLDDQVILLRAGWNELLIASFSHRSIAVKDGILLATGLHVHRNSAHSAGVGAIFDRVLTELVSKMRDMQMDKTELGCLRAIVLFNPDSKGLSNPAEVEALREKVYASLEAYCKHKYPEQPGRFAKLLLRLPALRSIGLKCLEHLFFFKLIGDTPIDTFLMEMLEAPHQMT

As to `COCCOCCOC`, the Potency result in assay [1], in [5], in assay [6], in assay [8], in assay [9] and in assay [10] was “inactive” in each case. For the same molecule, the Potency entry in assay [12] and in assay [13] was “inactive” in each case. Besides, the molecule was called inactive in assay [2], in assay [3], in assay [4], in [7] and in [11].
Turning to `Nc1cccc(N)c1`, the Potency entry in assay [1], in [5], in [6], in assay [8], in assay [9] and in [10] was “inactive” throughout. Besides, the Potency result in assay [12] and in assay [13] was “inactive” throughout. Further, the molecule was called inactive in [2], in [3], in assay [4], in [7] and in assay [11].
For the molecule `NC(N)=NC(N)=NCCc1ccccc1`, the Potency result in assay [1], in [5], in [8], in assay [9], in assay [10] and in assay [12] was “inactive” throughout. In addition, the result in assay [2], in [3], in assay [4], in assay [14], in assay [7] and in assay [11] was inactive. Also, in assay [6], the Potency was 30.6 µM (active).
For the molecule `CCN1CCCC1=O`, the Potency entry in assay [1], in [5], in [6], in assay [8], in [9] and in assay [10] was “inactive” in each case. Also, the Potency entry in [12] is “inactive”. Also, the call in assay [2], in [3], in assay [15], in [7] and in assay [11] was inactive.
Turning to `c1ccc2[nH]c(-c3cscn3)nc2c1`, the Potency entry in assay [1], in assay [5], in [6], in assay [8], in assay [10] and in assay [12] was “inactive” in each case. For the same molecule, the call in assay [2], in [3], in assay [15], in assay [7] and in assay [11] was inactive.
Turning to `C[C@]12CC[C@@H]3c4ccc(O)cc4C[C@@H](CCCCCCCCCS(=O)CCCC(F)(F)C(F)(F)F)[C@H]3[C@@H]1CC[C@@H]2O` (stereo not given in full), the Potency result in assay [1], in assay [5], in [8], in assay [9], in assay [10] and in assay [12] was “inactive” each time. The molecule was classed as inactive in [2], in assay [3], in assay [7], in assay [11], in [16] and in [18]. In addition, the result in [19] was inactive. Also, the Potency in assay [17] was 7.22 µM (active).
Consider `CC(O)COc1ccccc1` (stereo not given), for which the Potency entry in [1], in [5], in assay [6], in assay [8], in assay [9] and in assay [10] was “inactive” in each case. Further, the Potency entry in [12] and in assay [13] was “inactive” throughout. The result in assay [2], in assay [3], in assay [14], in assay [7] and in assay [11] was inactive.
On to `NC(=O)c1ccc([N+](=O)[O-])cc1Cl`, for which the Potency result in [1], in [5], in assay [6], in assay [8], in [10] and in assay [12] was “inactive” throughout. Further, the Potency result in [13] is “inactive”. Moreover, the molecule was classed as inactive in assay [2], in [3], in assay [14], in assay [7] and in assay [11].
For `C/C=C/c1ccc(O)c(OC)c1`, the Potency entry in assay [1], in [5], in assay [6], in assay [8], in assay [10] and in assay [12] was “inactive” throughout. In addition, the Potency entry in assay [13] was “inactive”. In addition, the call in assay [2], in [4], in assay [15], in assay [14], in assay [7] and in assay [11] was inactive.
Consider `O=c1cc[nH]c(=O)[nH]1`, for which the Potency entry in assay [1], in assay [5], in [6], in assay [8], in [10] and in [12] was “inactive” in each case. For the same molecule, the call in [2], in [3], in assay [14], in [7] and in assay [11] was inactive.
